# The panel holds about 83,000 compounds, 20% with a hit somewhere; the sample as a whole holds those more often.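 The test compound was applied at a single concentration to cells in 96-well plates for 48 hours, and percent growth was recorded.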 A number with no mark means an inactive call. Active and inactive are the calls of the source. Rule for the calls: active = growth percent below 10; inactive = the rest.
# Tested on: UO-31 renal
# Assay: NCI-60 one-dose screen, 48 h (100 = growth as untreated, 0 = no growth, -100 = all killed)
# Details: 10 µM unless noted
row,SMILES,growth
1,O=c1[nH]c2ccc(Cl)cc2cc1CSc1ccccc1Nc1nccc(-c2ccc(Cl)cc2)n1,81.2%
2,CC(C)(C)OC(=O)N1C(=O)c2c(c3c4ccccc4[nH]c3c3ccc4ccccc4c23)C1=O,40.4%
3,CNC(=O)c1cc(-c2ccc(NC(=O)Nc3ccc(N4CCN(C)CC4)c(C(F)(F)F)c3)cc2)nc2cccnc12,-81% (active)
4,C/C(=N/NC(N)=S)c1ccc(Nc2nc(SCC(C)C)nc(-c3ccc(F)cc3)c2C#N)cc1,0.28% (active)
5,CCCCN1C(=O)/C(=c2\sc3n(c2=O)C2C(NN=3)N(CC)C(=O)N2CC)c2cc(Cl)ccc21 (stereo unspecified),63%
6,COc1cc(-c2nc3ccc(-c4nnc(SCC(=O)Nc5ccc(C(C)=O)cc5)o4)cc3[nH]2)cc(OC)c1OC,85.2%
7,N#Cc1c(-c2ccc(Cl)cc2)nc(SCc2ccc(F)cc2)nc1N1CCNCC1,51.3%
8,Cn1cc(-c2cc(N)n3nc(-c4cn(C)c5ccc(Br)cc45)cc3n2)c2cc(Br)ccc21,81.8%
9,Cc1cc(C(=O)Nc2sc3c(c2C(N)=O)CCC(=O)C3)ccc1OCCN1CCCCC1,94.8%
10,NS(=O)(=O)c1ccc(Nc2nc(SCC(=O)c3ccc(Cl)cc3)nc3ccccc23)cc1,82.3%
11,CC(C)(C)Nc1nc2c(OCCc3ccccc3)cccn2c1-c1ccc(O)cc1,57.3%
12,CCOc1ccc2nc(NC(=O)c3ccc(C(F)(F)F)cc3)sc2c1,104%
13,N#Cc1c(-c2ccc(Cl)cc2)nc(SCc2ccc([N+](=O)[O-])cc2)nc1N1CCNCC1,22.4%
14,Cc1cccc(/C=C/c2nn3c(-c4ccco4)nnc3s2)c1,83.7%
15,Cc1sc2c(c1C)c(=O)nc1c(-c3nc(-c4ccc(F)cc4)no3)n[nH]n12,88.1%
16,C[C@@H]1CN(c2ccc3ncc(C#Cc4cncc(C(=O)Nc5ccc(CN6CCN(C)CC6)c(C(F)(F)F)c5)c4)n3n2)C[C@H](C)O1,-87.9% (active)
17,Nc1c(C(=O)Nc2ccc(Cl)cc2)sc2nc(-c3cnccn3)cc(-c3cccs3)c12,67.7%
18,O=c1[nH]c2ccccc2cc1CSc1ccccc1Nc1nccc(-c2ccc(C(F)(F)F)cc2)n1,72.3%
19,Cc1c(Nc2nnc(SCC(=O)Nc3sc4c(c3C#N)CCCC4)s2)c(=O)n(-c2ccccc2)n1C,97.3%

row,SMILES,growth
1,CS(=O)(=O)c1ccc(-c2nc3ccccn3c2C=Nc2ccc(Cl)cc2)cc1,61.4%
2,N[C@@H](Cc1cn(-c2c3ccccc3nc3ccccc23)nn1)C(=O)O,89.6%
3,CC(C)(C)Nc1nc2c(OCCc3ccccc3)cccn2c1-c1cccc(F)c1,-11% (active)
4,CCN1C(=S)N(c2ccccc2)C2NC(=O)N(/N=C/C=C/c3ccccc3OC)C21 (stereo unspecified),90.4%
5,CCOC(=O)c1csc(NC(=O)CSc2nc3sc4c(c3c(=O)n2-c2ccc(Cl)cc2)CCCC4)n1,77.2%
6,Cc1ccc(CNS(=O)(=O)/N=C2\NC(=O)NC2=C(Cl)Cl)cc1,84.7%
7,CO/N=C1\CCc2c(sc(NC(=O)c3cccc(C(F)(F)F)c3)c2C(N)=O)C1,-16.4% (active)
8,O=C(CSc1nc2sc3c(c2c(=O)n1-c1ccc(Cl)cc1)CCCC3)N/N=C/c1ccc(F)cc1,83.2%
9,CN1CCN(Cc2ccc(NC(=O)c3cncc(C#Cc4cnc5[nH]ncc5c4)c3)cc2C(F)(F)F)CC1,2.97% (active)
10,CC(C)(C)Nc1nc2c(OCCc3ccccc3)cccn2c1-c1ccc(Cl)cc1,0.0667% (active)
11,N#Cc1c(-c2ccc(Cl)cc2)nc(SCc2ccccc2)nc1N1CCNCC1,53%
12,COc1ccc(/C=C/C(=O)c2ccc(NC(=O)CSc3nnc(-c4ccc5nc(-c6ccc(Cl)cc6)[nH]c5c4)o3)cc2)cc1,87.5%
13,CC(=O)Nc1cc(F)cc(-c2ccc3[nH]cc(-c4ccccc4)c3n2)c1,10.1%
14,C=CCSc1ccc2c(c1)C(N1CCNCC1)=Nc1ccccc1O2,62.1% [8.25 µM]
15,Fc1ccc(-c2nc(C(Cl)Cl)nc3cc(-c4ccccc4)nn23)cc1,40.9%
16,COc1ccc(NC2=C(Cl)C(=O)C(C)=C(C)C2=O)cc1OC,90.3%
17,O=C1[C@H]2Cc3c([nH]c4ccccc34)[C@@H](c3ccc(Br)cc3)N2C(=O)CN1C1CCN(Cc2ccccc2)CC1,38.5%
18,Cn1c(SCC(=O)c2cccs2)nc2ccccc2c1=O,84.5%
19,C/C(=C(/c1ccc(Cl)cc1)c1ccc(OCCN)cc1)c1ccc(C)cc1,83.2%

# Tested on: TK-10 renal
# Assay: as above
# Details: 10 µM unless noted
row,SMILES,growth
1,O=c1[nH]c2ccc(Cl)cc2cc1CSc1ccccc1Nc1nccc(-c2ccc(Cl)cc2)n1,128%
2,CC(C)(C)OC(=O)N1C(=O)c2c(c3c4ccccc4[nH]c3c3ccc4ccccc4c23)C1=O,36.8%
3,CNC(=O)c1cc(-c2ccc(NC(=O)Nc3ccc(N4CCN(C)CC4)c(C(F)(F)F)c3)cc2)nc2cccnc12,-89.1% (active)
4,C/C(=N/NC(N)=S)c1ccc(Nc2nc(SCC(C)C)nc(-c3ccc(F)cc3)c2C#N)cc1,8.09% (active)
5,CCCCN1C(=O)/C(=c2\sc3n(c2=O)C2C(NN=3)N(CC)C(=O)N2CC)c2cc(Cl)ccc21 (stereo unspecified),132%
6,COc1cc(-c2nc3ccc(-c4nnc(SCC(=O)Nc5ccc(C(C)=O)cc5)o4)cc3[nH]2)cc(OC)c1OC,121%
7,N#Cc1c(-c2ccc(Cl)cc2)nc(SCc2ccc(F)cc2)nc1N1CCNCC1,92.7%
8,Cn1cc(-c2cc(N)n3nc(-c4cn(C)c5ccc(Br)cc45)cc3n2)c2cc(Br)ccc21,133%
9,Cc1cc(C(=O)Nc2sc3c(c2C(N)=O)CCC(=O)C3)ccc1OCCN1CCCCC1,148%
10,NS(=O)(=O)c1ccc(Nc2nc(SCC(=O)c3ccc(Cl)cc3)nc3ccccc23)cc1,153%
11,CC(C)(C)Nc1nc2c(OCCc3ccccc3)cccn2c1-c1ccc(O)cc1,113%
12,CCOc1ccc2nc(NC(=O)c3ccc(C(F)(F)F)cc3)sc2c1,95.4%
13,N#Cc1c(-c2ccc(Cl)cc2)nc(SCc2ccc([N+](=O)[O-])cc2)nc1N1CCNCC1,77.4%
14,Cc1cccc(/C=C/c2nn3c(-c4ccco4)nnc3s2)c1,101%
15,Cc1sc2c(c1C)c(=O)nc1c(-c3nc(-c4ccc(F)cc4)no3)n[nH]n12,122%
16,C[C@@H]1CN(c2ccc3ncc(C#Cc4cncc(C(=O)Nc5ccc(CN6CCN(C)CC6)c(C(F)(F)F)c5)c4)n3n2)C[C@H](C)O1,-91.1% (active)
17,Nc1c(C(=O)Nc2ccc(Cl)cc2)sc2nc(-c3cnccn3)cc(-c3cccs3)c12,118%
18,O=c1[nH]c2ccccc2cc1CSc1ccccc1Nc1nccc(-c2ccc(C(F)(F)F)cc2)n1,112%
19,Cc1c(Nc2nnc(SCC(=O)Nc3sc4c(c3C#N)CCCC4)s2)c(=O)n(-c2ccccc2)n1C,135%

row,SMILES,growth
1,CS(=O)(=O)c1ccc(-c2nc3ccccn3c2C=Nc2ccc(Cl)cc2)cc1,110%
2,N[C@@H](Cc1cn(-c2c3ccccc3nc3ccccc23)nn1)C(=O)O,140%
3,CC(C)(C)Nc1nc2c(OCCc3ccccc3)cccn2c1-c1cccc(F)c1,-6.22% (active)
4,CCN1C(=S)N(c2ccccc2)C2NC(=O)N(/N=C/C=C/c3ccccc3OC)C21 (stereo unspecified),105%
5,CCOC(=O)c1csc(NC(=O)CSc2nc3sc4c(c3c(=O)n2-c2ccc(Cl)cc2)CCCC4)n1,125%
6,Cc1ccc(CNS(=O)(=O)/N=C2\NC(=O)NC2=C(Cl)Cl)cc1,48.8%
7,CO/N=C1\CCc2c(sc(NC(=O)c3cccc(C(F)(F)F)c3)c2C(N)=O)C1,-17.1% (active)
8,O=C(CSc1nc2sc3c(c2c(=O)n1-c1ccc(Cl)cc1)CCCC3)N/N=C/c1ccc(F)cc1,125%
9,CN1CCN(Cc2ccc(NC(=O)c3cncc(C#Cc4cnc5[nH]ncc5c4)c3)cc2C(F)(F)F)CC1,49.7%
10,CC(C)(C)Nc1nc2c(OCCc3ccccc3)cccn2c1-c1ccc(Cl)cc1,20.8%
11,N#Cc1c(-c2ccc(Cl)cc2)nc(SCc2ccccc2)nc1N1CCNCC1,96%
12,COc1ccc(/C=C/C(=O)c2ccc(NC(=O)CSc3nnc(-c4ccc5nc(-c6ccc(Cl)cc6)[nH]c5c4)o3)cc2)cc1,136%
13,CC(=O)Nc1cc(F)cc(-c2ccc3[nH]cc(-c4ccccc4)c3n2)c1,48.6%
14,C=CCSc1ccc2c(c1)C(N1CCNCC1)=Nc1ccccc1O2,85% [8.25 µM]
15,Fc1ccc(-c2nc(C(Cl)Cl)nc3cc(-c4ccccc4)nn23)cc1,30.3%
16,COc1ccc(NC2=C(Cl)C(=O)C(C)=C(C)C2=O)cc1OC,170%
17,O=C1[C@H]2Cc3c([nH]c4ccccc34)[C@@H](c3ccc(Br)cc3)N2C(=O)CN1C1CCN(Cc2ccccc2)CC1,64.3%
18,Cn1c(SCC(=O)c2cccs2)nc2ccccc2c1=O,177%
19,C/C(=C(/c1ccc(Cl)cc1)c1ccc(OCCN)cc1)c1ccc(C)cc1,116%

# Reference: PubChem BioAssay (NCI)
